A selection: hits, their analogues and other compounds. The true share with any hit is near 2.9%.
MEKK3 PB1 HTS: modulators (inhibitors or enhancers) of MEK5 binding to human MEKK3 PB1 domain. binding response (% of control), % at 10 µM. hit rate 1.4% among 290,000. AID 1529. bead-based flow cytometry, Alexa488-MEK5 binding to MEKK3; actives lie on both sides; 0 = blocked by unlabeled MEK5, 100 = vehicle;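 active = binding response more than 3 SD above or below the average of its plate-row segment, actives on both sides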;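 note: Alexa488 bead fluorescence after subtracting the streptavidin-only scavenger bead signal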
CRFR2-BP antag: antagonists of CRF-binding protein/CRF-R2 receptor complex. HEK293 CRF-R2/CRF-BP, CRF-induced calcium fluorescence. inhibition, % at 11.8 µM. hit rate 0.59% among 350,000. AID 588475;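 active = inhibition of the ligand-induced calcium signal above about 50% at the single tested concentration, limit read from the data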
CRFBP-R2 agonist: agonists of human CRF-binding protein/CRF-R2 receptor complex; HEK293 CRF-R2/CRF-BP, calcium dye fluorescence (FLIPR); percent of saturating CRF peptide response; activation, % at 13.2 µM; hit rate 0.46% among 350,000; AID 588473;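 active = activation of at least 50%, plus an integration ratio under a set limit after plate pattern correction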;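 note: plate controls were neutral control wells without compound for no effect and CRF at EC100 for full effect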
MEKK2 WT-MEK5: raises or lowers MEK5 binding to wildtype human MEKK2 PB1 domain | Q9Y2U5 | binding response (% of control), % at 10 µM | bead flow cytometry, Alexa488-MEK5 binding to MEKK2 WT; actives lie on both sides | hit rate 1.1% among 290,000; in the data active = binding response below about 67% or above about 130%
MEKK2 mut-MEK5: signal of MEK5 binding to mutant human MEKK2 PB1 domain. bead flow cytometry, Alexa488-MEK5 binding to MEKK2 mutant. hit rate 0.35% among 290,000. AID 1530. percent response, % at 10 µM; in the data active = percent response above about 24%, passing the limit was not always enough
ABCB6 inh 2: inhibitors of human ABC transporter ABCB6 | hit rate 0.19% among 360,000 | K562-ABCB6 porphyrin accumulation, flow cytometry, 1 h; stronger effect = lower value | Q9NP58 | fluorescence ratio to DMSO, % at 10 µM;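 active = fluorescence ratio to DMSO below 75%, the collection mean minus 3 SD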;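 note: signal is porphyrin accumulated inside mitochondria; 100% equals median channel fluorescence of DMSO control wells; lower ratio means ABCB6 inhibition with less porphyrin fluorescence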
Target sequence (Q9NP58 whole entry, looked up): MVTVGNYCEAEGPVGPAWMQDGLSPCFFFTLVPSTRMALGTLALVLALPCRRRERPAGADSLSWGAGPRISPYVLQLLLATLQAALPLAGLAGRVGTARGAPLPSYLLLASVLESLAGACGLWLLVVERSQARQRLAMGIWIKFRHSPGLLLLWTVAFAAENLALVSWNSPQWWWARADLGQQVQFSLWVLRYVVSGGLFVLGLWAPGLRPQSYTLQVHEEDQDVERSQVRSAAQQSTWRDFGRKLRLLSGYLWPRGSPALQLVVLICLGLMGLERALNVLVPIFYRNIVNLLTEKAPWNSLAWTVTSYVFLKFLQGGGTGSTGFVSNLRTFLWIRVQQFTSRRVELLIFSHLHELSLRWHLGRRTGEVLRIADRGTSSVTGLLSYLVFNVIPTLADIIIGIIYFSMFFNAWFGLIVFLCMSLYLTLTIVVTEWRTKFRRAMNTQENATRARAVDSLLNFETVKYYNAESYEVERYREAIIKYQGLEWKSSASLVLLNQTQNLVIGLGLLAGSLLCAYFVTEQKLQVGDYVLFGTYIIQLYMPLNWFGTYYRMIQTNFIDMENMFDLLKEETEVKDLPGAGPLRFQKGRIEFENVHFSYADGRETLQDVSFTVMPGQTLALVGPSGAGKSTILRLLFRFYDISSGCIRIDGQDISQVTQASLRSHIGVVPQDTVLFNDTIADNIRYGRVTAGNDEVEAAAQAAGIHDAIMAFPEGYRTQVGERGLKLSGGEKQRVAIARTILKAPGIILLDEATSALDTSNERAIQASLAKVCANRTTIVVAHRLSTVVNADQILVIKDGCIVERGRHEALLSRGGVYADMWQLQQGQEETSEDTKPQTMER
Starred values were filed as active, the others as inactive; x = no result shown.

SMILES	MEKK3 PB1 HTS	CRFR2-BP antag	CRFBP-R2 agonist	MEKK2 WT-MEK5	MEKK2 mut-MEK5	ABCB6 inh 2
N#CC1=C(N)OC2=C(CC/C2=C\c2ccccc2Cl)C1c1ccccc1Cl (stereo not drawn)	103	-86	91*	104	13	181
CC(C)(C)c1ccc(C(=O)N2CCC2(C)C(=O)NCc2cccc3ccccc23)cc1 (stereo not drawn)	x	x	x	x	x	94
CC(C)Cn1cc(C(=O)N2CCC(C)CC2)c2c3ccccc3n(C)c2c1=O	105	50*	-2	106	3	92
Cc1ccc(C(=O)c2cc([N+](=O)[O-])ccc2N2CCOCC2)cc1C	144*	-100	35	111	1	99
CCC1(c2ccc(F)cc2)NC(=O)N(CC(=O)N2CCc3ccccc32)C1=O (stereo not drawn)	x	-56	53*	x	x	98
CC(C)(C)c1ccc(C(=O)NC(=S)NNC(=O)c2cccs2)cc1	101	-240	290*	99	0	93
CCOC(=O)c1cc(-c2ccccc2)n(CCC(=O)N2CCN(c3ccc(OC)cc3)CC2)c1C	95	28	-2	2.0*	-1	103
COc1ccccc1CNC(=O)C(Cc1ccccc1)NC(=O)c1ccccc1 (stereo not drawn)	x	1	-1	x	x	98
CCCc1cc(=O)[nH]c(SCC(=O)Nc2ccc(OC(F)F)cc2)n1	102	66*	-1	97	2	85
CC(c1ccccc1C(O)(c1ccccc1)c1ccccc1)N(C)C (stereo not drawn)	96	-63	93*	97	-2	119
Nc1nc(N)c2cc(Sc3ccc4ccccc4c3)ccc2n1	99	-17	2	157*	26	96
Cc1cc(C)cc(C(=O)O/N=C(\N)c2ccc(Br)cc2)c1	100	4	0	98	2	99
Cc1nc(C(=O)N2CCCC(N3CCN(c4ccccc4C)CC3)C2)cs1 (stereo not drawn)	107	9	0	111	7	89
Cc1cccc(N2CCN(S(=O)(=O)c3ccc(Cl)nc3)CC2C)c1 (stereo not drawn)	x	76*	0	x	x	100
O=C(NC1CCCCC1)C(c1ccc(F)cc1)N(C(=O)c1csnn1)C1CC1 (stereo not drawn)	103	-10	-2	107	5	99
Cc1cc(C(=O)N2CCN(c3ccc([N+](=O)[O-])cc3)CC2)n[nH]1	101	3	-2	103	7	99
O=C(NC(=S)N1CCN(c2ccc(F)cc2)CC1)c1cccs1	113	50*	1	107	1	95
CCCCCCCNC(=O)C1(CC2CC(c3cccc(Br)c3)=NO2)CCN(C(=O)Cc2ccc(F)cc2)CC1 (stereo not drawn)	x	1	3	x	x	96
C#CCOCCOCCOCCNc1nc(N2CCN(C(=O)[C@H](CCCCN)n3cc(C(N)CO)nn3)CC2)nc(N2CCN(C(=O)[C@H](CCC(=O)O)n3cc(C(N)CC(C)C)nn3)CC2)n1 (stereo partly drawn)	81	x	x	68	2	x
O=C(Nc1cc(S(=O)(=O)N2CCCCC2)ccc1O)c1ccccc1NS(=O)(=O)c1ccc(F)c(F)c1	99	81*	111*	99	2	101
CCNC(=O)CON=C1c2ccccc2-c2ccccc21	99	-1	-1	103	0	91
COc1cccc(C2C=C(c3ccc(OC)cc3OC)Nc3nnnn32)c1 (stereo not drawn)	107	-6	81*	100	1	98
O=c1[nH]c2ccccc2nc1/C=C(\O)c1cccs1	108	-195	224*	88	-8	94
COC(=O)C1=CN(Cc2ccc(OC)cc2)C=C(C(=O)OC)C1c1cccs1	99	111*	-1	93	-6	102
Cc1ccc2nc(C)cc(C(=O)N3CCCC(N4CCN(c5ccccc5C)CC4)C3)c2c1 (stereo not drawn)	102	1	-1	106	3	102
SMILES	MEKK3 PB1 HTS	CRFR2-BP antag	CRFBP-R2 agonist	MEKK2 WT-MEK5	MEKK2 mut-MEK5	ABCB6 inh 2
O=[N+]([O-])c1cccc(S(=O)(=O)NCc2ccncc2)c1	101	6	2	96	-3	99
CC1CCN(S(=O)(=O)c2ccc(Cl)cc2)CC1	101	7	-1	99	-4	103
CN(C)CCCNC(=O)C[C@H]1C[C@H](C(=O)N2CCCCC2)[C@@]2(C)c3[nH]c4ccc(Cl)cc4c3CCN2C1=O	x	-8	-1	x	x	96
Cc1cc(Cl)c(S(=O)(=O)Nc2ccc3c(c2)OCCO3)cc1OCC(=O)NC1CCCCC1	104	7	-1	92	1	73*
CCCCC(=O)c1ccc(OC(=O)c2ccc([N+](=O)[O-])cc2)cc1	x	-20	1	x	x	94
CC1(c2ccc([N+](=O)[O-])cc2)NC(=O)N(CC(=O)c2ccc3c(c2)OCO3)C1=O (stereo not drawn)	x	-16	60*	x	x	100
COc1ccc(/C=C(\C#N)c2nc3ccccc3[nH]2)cc1O	98	-10	-1	98	-3	105
CC(C)(C)NC(=O)C(c1ccc(O)cc1)N(Cc1ccc2c(c1)OCO2)C(=O)CCl (stereo not drawn)	x	80*	-1	x	x	93
CCCn1c(SCC(=O)NNC(=O)c2ccc(C)cc2)nnc1C(C)C	98	20	-1	95	-2	95
COc1ccc(CNCCC(c2ccc(F)cc2)c2ccc(OC(C)C)cc2)cc1OC (stereo not drawn)	71	-2	4	82	-5	97
COc1cc(/C=C(\C#N)C(=O)Nc2ccc3c(c2)OCCO3)ccc1O	88	73*	11	79	-27	93
COc1ccc(OC(=O)c2ccc(Cl)cc2)c(C(C)=O)c1	95	52*	0	89	-12	95
CCOC(=O)CSC1=C(C#N)C(c2ccc(Cl)cc2)C(C(=O)OC)C(=O)N1 (stereo not drawn)	110	53*	-3	111	8	95
CC(=O)OCCCNc1cc(Sc2ccc(C)cc2)c2nonc2c1[N+](=O)[O-]	130*	0	11	105	1	95
COc1ccccc1/C=C1/C(=O)N(c2ccccc2)N=C1C	100	14	1	99	4	74*
O=c1[nH]cc(CCc2ccccc2)c(=O)[nH]1	x	2	-1	x	x	95
CN1C(=O)CSc2ccc(NC(=O)N3CCC(N4CCCCC4)CC3)cc21	102	-3	0	-1.0*	15	100
CCN(C(=O)COC(=O)c1cccc(S(=O)(=O)N2CCOCC2)c1)C1CCS(=O)(=O)C1 (stereo not drawn)	x	-4	0	x	x	100
CC(C)Cc1csc(NC(=O)c2ccc(F)cc2)c1C(=O)O	94	69*	3	103	2	98
CCOc1ccc(C(=O)Nc2ccc(Cl)cn2)cc1Cl	100	56*	0	101	-1	96

Screens from PubChem.
